In all, about 5,500 compounds went through this assay and about 2,000 (36%) were called active. Not shown: some 18% with an inconclusive outcome. No stated cut-off is given here; in the data, active means normalized growth mostly below about 0.91 (no sharp cut-off); inconclusive means no clear call, values can overlap the other calls; inactive means mostly above about 0.92. The list shows a part of the results.
Assay: chemical genetic growth profiling, strain panel (AID 1159580);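 further: tested at 20 µM; growth read once vehicle control cultures reached saturation at 30 °C; 1 = growth at the plate median or of vehicle wells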
Conditions: growth OD

Measured: normalized growth

CC1(C)O[C@@H]2CC3C4C[C@H](F)C5=CC(=O)CC[C@]5(C)C4[C@@H](O)C[C@]3(C)[C@]2(C(=O)CO)O1 (some centres not stated)
inactive: S. cerevisiae deletion strains, locus YJR075W, strain HOC1, stronger effect = lower value 1.01 | S. cerevisiae deletion strains, locus YKL009W, strain mrt4, stronger effect = lower value 0.999 | S. cerevisiae deletion strains, locus YKL068W, stronger effect = lower value 1.02 | S. cerevisiae deletion strains, locus YKL085W, strain MDH1 (second series), stronger effect = lower value 1 | S. cerevisiae deletion strains, locus YKL085W, strain MDH1, stronger effect = lower value 1 | S. cerevisiae deletion strains, locus YKL160W, strain elf1, stronger effect = lower value 0.988 | S. cerevisiae deletion strains, locus YKL190W, strain CNB1, stronger effect = lower value 1.02 | S. cerevisiae deletion strains, locus YKR001C, strain vps1, stronger effect = lower value 1.01 | S. cerevisiae deletion strains, locus YKR026C, strain gcn3, stronger effect = lower value 1 | S. cerevisiae deletion strains, locus YKR091W, strain srl3, stronger effect = lower value 0.997 | S. cerevisiae deletion strains, locus YLL001W, strain dnm1, stronger effect = lower value 0.977 | S. cerevisiae deletion strains, locus YLL026W, stronger effect = lower value 1.01 | S. cerevisiae deletion strains, locus YLL041C, strain sdh2, stronger effect = lower value 1.01 | S. cerevisiae deletion strains, locus YLR027C, strain aat2, stronger effect = lower value 1.02 | S. cerevisiae deletion strains, locus YLR039C, strain RIC1, stronger effect = lower value 1.03 | S. cerevisiae deletion strains, locus YLR058C, strain SHM2, stronger effect = lower value 1.02 | S. cerevisiae deletion strains, locus YLR102C, strain apc9, stronger effect = lower value 1.01 | S. cerevisiae deletion strains, locus YLR113W, strain HOG1, stronger effect = lower value 1.02 | S. cerevisiae deletion strains, locus YLR221C, strain rsa3, stronger effect = lower value 0.999 | S. cerevisiae deletion strains, locus YLR258W, strain gsy2, stronger effect = lower value 1.02 | S. cerevisiae deletion strains, locus YLR262C, strain YPT6 (second series), stronger effect = lower value 0.988 | S. cerevisiae deletion strains, locus YLR262C, strain YPT6, stronger effect = lower value 1.04 | S. cerevisiae deletion strains, locus YLR268W, strain sec22, stronger effect = lower value 1.01 | S. cerevisiae deletion strains, locus YLR320W, strain mms22, stronger effect = lower value 0.985 | S. cerevisiae deletion strains, locus YLR330W, strain CHS5, stronger effect = lower value 1.01 | S. cerevisiae deletion strains, locus YLR342W, strain FKS1 (second series), stronger effect = lower value 0.997 | S. cerevisiae deletion strains, locus YLR342W, strain FKS1, stronger effect = lower value 1.01 | S. cerevisiae deletion strains, locus YLR357W, strain rsc2, stronger effect = lower value 0.968 | S. cerevisiae deletion strains, locus YLR370C, strain arc18, stronger effect = lower value 1 | S. cerevisiae deletion strains, locus YLR371W, strain rom2, stronger effect = lower value 1 | S. cerevisiae deletion strains, locus YLR384C, strain iki3, stronger effect = lower value 0.986 | S. cerevisiae deletion strains, locus YLR418C, strain cdc73, stronger effect = lower value 1.01 | S. cerevisiae deletion strains, locus YML016C, strain PPZ1, stronger effect = lower value 1.01 | S. cerevisiae deletion strains, locus YML032C, strain rad52, stronger effect = lower value 0.996 | S. cerevisiae deletion strains, locus YML120C, strain ndi1, stronger effect = lower value 1.01 | S. cerevisiae deletion strains, locus YML124C, strain tub3, stronger effect = lower value 1.01 | S. cerevisiae deletion strains, locus YMR058W, strain fet3, stronger effect = lower value 1.02 | S. cerevisiae deletion strains, locus YMR078C, strain ctf18, stronger effect = lower value 1.01 | S. cerevisiae deletion strains, locus YMR125W, strain sto1, stronger effect = lower value 1.02 | S. cerevisiae deletion strains, locus YMR129W, stronger effect = lower value 1.02 | S. cerevisiae deletion strains, locus YMR205C, strain PFK2, stronger effect = lower value 1.01 | S. cerevisiae deletion strains, locus YMR223W, strain ubp8, stronger effect = lower value 0.993 | S. cerevisiae deletion strains, locus YMR231W, strain pep5, stronger effect = lower value 1 | S. cerevisiae deletion strains, locus YMR263W, strain SAP30, stronger effect = lower value 1.02 | S. cerevisiae deletion strains, locus YMR307W, strain GAS1, stronger effect = lower value 1.01 | S. cerevisiae deletion strains, locus YNL067W, strain RPL9B, stronger effect = lower value 1.01 | S. cerevisiae deletion strains, locus YNL071W, strain lat1, stronger effect = lower value 1.01 | S. cerevisiae deletion strains, locus YNL128W, strain TEP1, stronger effect = lower value 1.02 | S. cerevisiae deletion strains, locus YNL153C, strain GIM3, stronger effect = lower value 1.01 | S. cerevisiae deletion strains, locus YNL183C, strain NPR1, stronger effect = lower value 0.931 | S. cerevisiae deletion strains, locus YNL209W, strain ssb2, stronger effect = lower value 0.999 | S. cerevisiae deletion strains, locus YNL233W, strain BNI4, stronger effect = lower value 1.01 | S. cerevisiae deletion strains, locus YNL248C, strain rpa49, stronger effect = lower value 0.987 | S. cerevisiae deletion strains, locus YNL250W, strain rad50, stronger effect = lower value 1 | S. cerevisiae deletion strains, locus YNL271C, strain bni1, stronger effect = lower value 1.01 | S. cerevisiae deletion strains, locus YNL298W, strain CLA4, stronger effect = lower value 1 | S. cerevisiae deletion strains, locus YNL307C, strain MCK1, stronger effect = lower value 1.01 | S. cerevisiae deletion strains, locus YNL322C, strain KRE1 (second series), stronger effect = lower value 0.993 | S. cerevisiae deletion strains, locus YNL322C, strain KRE1, stronger effect = lower value 1.02 | S. cerevisiae deletion strains, locus YNR049C, strain mso1, stronger effect = lower value 1 | S. cerevisiae deletion strains, locus YNR052C, strain pop2, stronger effect = lower value 0.999 | S. cerevisiae deletion strains, locus YOL006C, strain TOP1, stronger effect = lower value 1.04 | S. cerevisiae deletion strains, locus YOL012C, strain htz1 0.952 | S. cerevisiae deletion strains, locus YOL147C, strain pex11, stronger effect = lower value 1.01 | S. cerevisiae deletion strains, locus YOR001W, strain rrp6, stronger effect = lower value 1 | S. cerevisiae deletion strains, locus YOR061W, strain CKA2, stronger effect = lower value 1.01 | S. cerevisiae deletion strains, locus YOR069W, strain VPS5, stronger effect = lower value 1.01 | S. cerevisiae deletion strains, locus YOR070C, strain gyp1, stronger effect = lower value 1.01 | S. cerevisiae deletion strains, locus YOR080W, strain dia2, stronger effect = lower value 1.02 | S. cerevisiae deletion strains, locus YOR083W, strain WHI5, stronger effect = lower value 0.946 | S. cerevisiae deletion strains, locus YOR106W, strain vam3, stronger effect = lower value 1.01 | S. cerevisiae deletion strains, locus YOR136W, strain idh2, stronger effect = lower value 0.994 | S. cerevisiae deletion strains, locus YOR144C, strain elg1, stronger effect = lower value 1 | S. cerevisiae deletion strains, locus YOR184W, strain ser1, stronger effect = lower value 1 | S. cerevisiae deletion strains, locus YOR231W, strain MKK1, stronger effect = lower value 1.03 | S. cerevisiae deletion strains, locus YOR265W, strain rbl2, stronger effect = lower value 1.01 | S. cerevisiae deletion strains, locus YOR270C, strain vph1, stronger effect = lower value 1.03 | S. cerevisiae deletion strains, locus YOR290C, strain snf2, stronger effect = lower value 1.01 | S. cerevisiae deletion strains, locus YOR316C, strain cot1, stronger effect = lower value 1.01 | S. cerevisiae deletion strains, locus YPL051W, strain arl3, stronger effect = lower value 1.01 | S. cerevisiae deletion strains, locus YPL055C, strain LGE1, stronger effect = lower value 1.04 | S. cerevisiae deletion strains, locus YPL078C, strain atp4, stronger effect = lower value 1.01 | S. cerevisiae deletion strains, locus YPL106C, strain sse1, stronger effect = lower value 0.973 | S. cerevisiae deletion strains, locus YPL240C, strain hsp82, stronger effect = lower value 1 | S. cerevisiae deletion strains, locus YPL241C, strain CIN2, stronger effect = lower value 0.962 | S. cerevisiae deletion strains, locus YPL256C, strain CLN2, stronger effect = lower value 1.03 | S. cerevisiae deletion strains, locus YPR119W, strain clb2, stronger effect = lower value 1 | S. cerevisiae deletion strains, locus YPR141C, strain kar3, stronger effect = lower value 1.01 | S. cerevisiae deletion strains, locus YPR163C, strain tif3, stronger effect = lower value 1 | S. cerevisiae deletion strains, locus YPR167C, strain met16, stronger effect = lower value 1 | S. cerevisiae deletion strains, strain wtn01, stronger effect = lower value 1.01 | S. cerevisiae strains, strain wild type, stronger effect = lower value 1.02

Source: PubChem BioAssay AID1159580 (chemical genetic matrix, 2015)
